The record followed here is PubChem BioAssay (NCATS).

Results filed as inconclusive are left out. Unmarked numbers belong to inactive results. The source made the active and inactive calls. Calls follow the shape of the dose curve; as a rule, active = well fitted inhibition curve with a large enough effect; inconclusive = small, poorly fitted or top-dose-only effect; inactive = flat fitted curve, though single readings scatter.

One assay concerns KB-3-1. The assay can be described thus: Cytotoxic Profiling of Annotated Libraries Using Quantitative High-Throughput Screening (AID 1296008). Also: potency is read from the fitted curve at half-maximal effect. As to max response: % is scaled to controls: 0 for no effect and ±100 for the full control effect. The settings on record: Five cell lines viability, CellTiter-Glo ATP luminescence, 48-72 h; max response: active compounds read low. Summed up:
(§1)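 Compounds were pin-transferred onto cells and incubated 48 or 72 hr at 37 degree Celsius, 95% humidity. CellTiter-Glo was added, plates sat 10 min at room temperature, then ATP-coupled luminescence was imaged as the viability read-out.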

Assay [1] relates to NIH3T3. Described as above. The settings on record: Five cell lines viability, CellTiter-Glo ATP luminescence, 48-72 h; max response: active compounds read low. Summed up:
as §1

A further assay relates to HEK293T. The experiment in a line: qHTS assay to identify novel small-molecules to repurpose for Merkel cell carcinoma treatment (AID 1296009). As to conditions: MCC and control cell lines, CellTiter-Glo viability, 72 h; at 44.8 µM (top of the series) unless noted. In outline: (§2)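 qHTS format: cells treated with library compounds in DMSO across 8 (NPC) or 11 (MIPE) concentrations. Readout after 72 hr at 37 degree celsius was CellTiter-Glo luminescence.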
On the technique in general: qHTS replaces the single test concentration by a dilution series.

Assay [2] concerns NIH3T3. The description is as above. The settings on record: MCC and control cell lines, CellTiter-Glo viability, 72 h; at 44.8 µM (top of the series) unless noted. Summed up:
as §2
Background: ATP-based viability assays read luminescence as a measure of living cells.
Also: nearly all actives have a fitted effect of over 60% in size.

Consider `COc1ccc(C2COc3cc(O)ccc3C2)c(O)c1` (centres undefined), for which the max response in the assay on KB-3-1 was -10.5%; with NIH3T3 [1], 4.68%.
`CCc1c(C)nc2c(-c3cnn(-c4cc(CO)ccn4)c3)c[nH]n2c1=O`: the max response is -1.88% in the assay on KB-3-1 and -6.61% in the assay with NIH3T3 [1]. The compound was classed as inactive with HEK293T.
The corresponding values for `CCCCOC(=O)NC(=O)C1c2ccccc2Oc2ccccc21` are 2.73%, -5.65% and “inactive”.
For `FC(F)(F)c1ccc(Nc2nc(-c3c(C(F)(F)F)nc4ccccn34)cs2)cc1`, the results for the Potency in the assay with KB-3-1 and in the assay with NIH3T3 [1] were 0.206 µM (active) and 1.3 µM (active), respectively.
For `CC1(C)CC[C@]2(C(=O)O)CC[C@]3(C)C(=CCC4[C@@]5(C)C[C@@H](O)[C@H](O)C(C)(C)C5CC[C@]43C)C2C1` (some centres undefined), the compound was classed as inactive in the assay with KB-3-1. For the same compound, the max response in the assay on NIH3T3 [1] was 4.86%. Besides, the outcome in the assay with HEK293T is “inactive [at 17.4 µM]”.
For the compound `Cc1nc(Nc2n[nH]c3c2CN(C(=O)NC(CN(C)C)c2ccccc2)C3(C)C)c2sccc2n1` (centres undefined), the figures for the Potency in the assay on KB-3-1 and in the assay with NIH3T3 [1] were 1.84 µM (active) and 8.2 µM (active), respectively.
For `CCN(CC)CCN(Cc1ccc(-c2ccc(C(F)(F)F)cc2)cc1)C(=O)Cn1c(SCc2ccc(F)cc2)nc(=O)c2c1CCC2`, the figures for the Potency in the assay with KB-3-1 and with NIH3T3 [1] were 20.6 µM (active) and 4.61 µM (active), respectively.
Consider `O=C1CCC(=O)N(O)CCCCCNC(=O)CCC(=O)N(O)CCOCCNC(=O)CCC(=O)N(O)CCCCCN1`, for which the compound was classed as inactive with KB-3-1 and with NIH3T3 [1]. Besides, the outcome in the assay on NIH3T3 [2] is “inactive [at 17.4 µM]”.
Turning to `C[C@H](NC(c1cccc2[nH]c(=O)c(=O)[nH]c12)P(=O)(O)O)c1ccc(Br)cc1` (some centres undefined), the outcome in the assay on KB-3-1, with NIH3T3 [1] and in the assay on NIH3T3 [2] was inactive.
With `C=C1CCC2C(C)(COC(C)=O)CCCC2(C)C1CCC(C)CC(=O)O` (centres undefined), the max response with KB-3-1 was 8.96%. Besides, the outcome in the assay with NIH3T3 [1], in the assay with HEK293T and in the assay with NIH3T3 [2] was inactive.
In the case of `CC(C)=CCC[C@](C)(O)[C@H]1CC[C@]2(C)[C@@H]1[C@H](O)CC1[C@@]3(C)CC[C@H](O)C(C)(C)[C@@H]3[C@@H](O[C@@H]3O[C@H](CO)[C@@H](O)[C@H](O)[C@H]3O[C@@H]3O[C@H](CO)[C@@H](O)[C@H](O)[C@H]3O)C[C@]12C` (some centres undefined), the max response in the assay with KB-3-1 is 3.39%. In addition, the compound was classed as inactive in the assay on NIH3T3 [1]. The outcome in the assay with NIH3T3 [2] is “inactive [at 17.4 µM]”.
`COc1ccc(CCO[C@@H]2CCCC[C@H]2N2CC[C@@H](O)C2)cc1OC`: the max response in the assay on KB-3-1 was 4.12%. Also, the compound was classed as inactive in the assay on NIH3T3 [1] and with NIH3T3 [2].
Take `O=C(O)c1ccccc1NC(=O)N1CCC(c2ccccc2C(F)(F)F)CC1`: the max response in the assay with KB-3-1 is -2.67%. Further, the compound was called inactive in the assay with NIH3T3 [1], in the assay on HEK293T and in the assay with NIH3T3 [2].
In the case of `C[C@]12C[C@@H](O)[C@@H]3C[C@@]1(O[C@@H]1O[C@H](CO)[C@@H](O)[C@H](O)[C@H]1O)[C@]3(COC(=O)c1ccccc1)C(=O)O2`, in the assay with KB-3-1, the max response is 4.54%. Moreover, the compound was classed as inactive in the assay with NIH3T3 [1]. Besides, the outcome with HEK293T and in the assay on NIH3T3 [2] was “inactive [at 17.4 µM]” in each case.
In the case of `C[C@H](C(=O)NC1CCCC1)N(C(=O)Cn1nnc(-c2ccc3c(c2)OCO3)n1)C1CCCCC1`, the max response in the assay on KB-3-1 was 5.01%. The call in the assay on NIH3T3 [1] and with NIH3T3 [2] was inactive.
With `Cc1cc(=O)oc2c(C=O)c(O)ccc12`, the compound was called inactive with KB-3-1 and with HEK293T. For the same compound, in the assay on NIH3T3 [1], the max response is -0.325%.
`CC(NC(=O)C(O)C(C)C)C(=O)NC1C(=O)N(C)CCc2ccccc21` (centres undefined): the call with KB-3-1, with NIH3T3 [1], in the assay with HEK293T and with NIH3T3 [2] was inactive.
`CC1=C(C(=O)O)/C(=C\CO[C@@H]2O[C@H](CO)[C@@H](O)[C@H](O)[C@H]2O)C(OC(=O)/C=C\c2ccc(O)cc2)C1` (some centres undefined): the compound was called inactive with KB-3-1. In the assay on NIH3T3 [1], the max response was -21.6%. The outcome in the assay on HEK293T was “inactive [at 17.4 µM]”.
Consider `C[C@@]1(O)[C@H](O)[C@@H](CO)O[C@H]1n1ccc(N)nc1=O`, for which the call with KB-3-1 and with HEK293T was inactive.
For `CC1(C)CC[C@]2(C(=O)O)CC[C@]3(C)C(=CCC4[C@@]5(C)CC[C@H](O[C@@H]6O[C@H](CO)[C@@H](O)[C@H](O)[C@H]6O[C@@H]6O[C@H](CO)[C@@H](O)[C@H](O)[C@H]6O)[C@@](C)(CO)C5CC[C@]43C)[C@@H]2C1` (some centres undefined), the max response in the assay with KB-3-1 was 8.35%. Moreover, in the assay with NIH3T3 [1], the compound was called inactive. Also, the outcome with NIH3T3 [2] is “inactive [at 17.4 µM]”.
On to `Nc1nc(-n2cc(C(=O)O)c(=O)c3cc(F)c(N4CC(O)C4)c(Cl)c32)c(F)cc1F`, for which the max response in the assay with KB-3-1 was -18.7%; in the assay with NIH3T3 [1], 2.73%. Besides, in the assay on HEK293T, the call was inactive.
With `CC(C)C[C@H](CC(=O)NO)C(=O)N[C@H](C(=O)N[C@@H](C)C(=O)NCCN)C(C)(C)C`, the compound was classed as inactive with KB-3-1 and in the assay on NIH3T3 [1]. Moreover, the outcome in the assay with NIH3T3 [2] is “inactive [at 9.27 µM]”.
As for `CC(O)/C=C/C1(O)C(C)C(O[C@@H]2O[C@H](CO)[C@@H](O)[C@H](O)[C@H]2O)C(O)CC1(C)C` (some centres undefined), the max response in the assay on KB-3-1 is -3.24%. In the assay with NIH3T3 [1], the compound was called inactive. The outcome with HEK293T and in the assay with NIH3T3 [2] was “inactive [at 17.4 µM]” in each case.
